The values below come from PubChem BioAssay (Tox21).

Experiment [1] in a line: qHTS assay to test for compound auto fluorescence at 460 nm (blue) in HEK293 cell free culture (AID 720681). The gist of the method: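 Test compounds were pinned into cell-free culture medium (DMEM with 10% FBS) and fluorescence was read directly at Ex/Em 405/460 nm. Signals were expressed as fluorescence equivalents of triamterene, with DMSO vehicle as control.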
In general terms: In qHTS, concentration-response curves come from the screen itself.

Experiment [2] in a line: qHTS assay to test for compound auto fluorescence at 535 nm (green) in HEK293 cell free culture (AID 720682). In short, it runs like this:
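DMEM + 10% FBS, cell-free; cpd or DMSO pinned in; Ex485/Em535 read; output as fluorescein-equivalent signal.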

Experiment [3] in a line: qHTS assay to test for compound auto fluorescence at 590 nm (red) in HEK293 cell free culture (AID 720683). In short, it runs like this:
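Tox21 10K library compounds were pinned into cell-free DMEM with 10% FBS and fluorescence was read at excitation 540 nm. Activity is expressed as Rose Bengal sodium equivalency.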

Experiment [4] is described as follows: qHTS assay to test for compound auto fluorescence at 590 nm (red) in HepG2 cell free culture (AID 720684). The gist of the method:
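Measured in medium alone (MEM containing 10% FBS) following pintool addition of compound; emission at 590 nm with 540 nm excitation, referenced to Rose Bengal sodium.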

Experiment [5] is described as follows: qHTS assay to test for compound auto fluorescence at 460 nm (blue) in HepG2 cell free culture (AID 720685). The gist of the method:
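Compound (23 nL) or DMSO pinned into cell-free MEM with 10% FBS; blue fluorescence read at 405/460 nm excitation/emission, expressed as auto-fluorescence equivalency to triamterene.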

A short description of experiment [6]: qHTS assay to test for compound auto fluorescence at 535 nm (green) in HepG2 cell free culture (AID 720686). Note: potency is the fitted concentration of half-maximal effect.
Experiment [7] can be described thus: qHTS assay to test for compound auto fluorescence at 460 nm (blue) in HepG2 cells (AID 720687). In short, it runs like this:
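Cells (2,000/well in MEM with 10% FBS) attached overnight at 37 C, then were exposed to compound or DMSO for 1 hr at 37 C, 5% CO2. Fluorescence read at Ex/Em 405/460 nm, expressed as triamterene-equivalent signal.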

Experiment [8] concerns the target Glucocorticoid receptor (Homo sapiens) (UniProt P04150). The experiment can be described thus: qHTS assay to identify small molecule agonists of the glucocorticoid receptor (GR) signaling pathway (AID 720691; active = well fitted activation curve with a large enough effect in the signal ratio in the repeat runs, not every such curve was filed as active; inconclusive = weak or mixed curves, or effect the other way; inactive = no such curve, though single readings can be large or run the other way; the % refers to the signal ratio; note: potency is the fitted concentration of half-maximal effect). The settings on record: GR-bla HeLa, beta-lactamase reporter ratio, 18 h; activation: at 62.4 µM (top of the series). The gist of the method: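 Reporter read-out: fluorescence intensity following 2 h room-temperature LiveBLAzer B/G FRET substrate loading. Prior step: GR-bla HeLa cells held 4 h, then treated 18 h at 37 C.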

Experiment [9] shares this target. Kind of experiment: qHTS assay to identify small molecule antagonists of the glucocorticoid receptor (GR) signaling pathway (AID 720692; active = well fitted inhibition curve with a large enough effect in the signal ratio in the repeat runs, not every such curve was filed as active; inconclusive = weak or mixed curves, or effect the other way; inactive = no such curve, though single readings can be large or run the other way; the % refers to the signal ratio). The gist of the method:
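Dexamethasone (5 nM final) stimulated a stably integrated GRE-beta-lactamase reporter in HeLa cells during 18 h co-incubation with compounds; signal was quantified as fluorescence intensity of B/G FRET substrate after 2 h.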

Activity calls are given as the source filed them. Unless noted, calls come from the whole dose curve; as a rule, active = well fitted curve in the direction sought with a large enough effect in the repeat runs; inconclusive = weak or mixed curves; inactive = flat fitted curve, though single readings scatter. Positions of bridges follow the written chain, without caps; N, C: chain ends. Non-standard residues stand in square brackets, D forms with d. Residues, ends and D or L forms follow the SMILES beside them. *: point of attachment. Dab(CH2SO3H) = N[C@@H](CCNCS(=O)(=O)O)C(=O)O; X3 = CC[C@@H](C)CCCCC(=O)*; Dab = NCC[C@H](N)C(=O)O
Tags give direction and shape of the fitted curve or compound fluorescence and quenching.

Glucocorticoid receptor (Homo sapiens), sequence (P04150 whole entry, looked up): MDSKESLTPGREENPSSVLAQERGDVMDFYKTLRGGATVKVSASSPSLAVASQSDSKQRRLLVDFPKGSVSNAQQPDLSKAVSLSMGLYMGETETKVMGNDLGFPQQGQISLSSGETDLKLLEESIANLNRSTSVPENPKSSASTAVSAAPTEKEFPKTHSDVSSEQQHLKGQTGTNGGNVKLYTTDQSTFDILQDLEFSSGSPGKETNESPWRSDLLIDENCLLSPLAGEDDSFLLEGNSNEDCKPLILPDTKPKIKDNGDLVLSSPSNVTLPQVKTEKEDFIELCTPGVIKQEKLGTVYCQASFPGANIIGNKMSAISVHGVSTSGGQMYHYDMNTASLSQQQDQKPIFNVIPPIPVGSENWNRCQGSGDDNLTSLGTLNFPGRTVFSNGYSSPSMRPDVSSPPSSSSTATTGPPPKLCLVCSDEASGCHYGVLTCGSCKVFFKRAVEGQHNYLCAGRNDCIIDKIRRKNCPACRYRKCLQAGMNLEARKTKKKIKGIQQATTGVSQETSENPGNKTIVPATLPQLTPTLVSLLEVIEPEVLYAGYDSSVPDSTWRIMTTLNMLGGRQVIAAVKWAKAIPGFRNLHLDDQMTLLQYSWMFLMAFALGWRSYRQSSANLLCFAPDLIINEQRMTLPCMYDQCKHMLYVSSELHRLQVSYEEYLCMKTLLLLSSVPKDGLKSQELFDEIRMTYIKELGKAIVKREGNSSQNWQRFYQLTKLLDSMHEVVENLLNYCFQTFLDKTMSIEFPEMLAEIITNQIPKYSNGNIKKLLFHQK

In the case of `CC(=O)NC[C@H]1CN(c2ccc(N3CCOCC3)c(F)c2)C(=O)O1`, the Potency result in [1], in [5], in experiment [6], in experiment [7] and in experiment [8] was “inactive” each time. The compound was called inactive in experiment [2], in [3] and in experiment [4].
`Nc1cc(Cl)c(NC2=NCCN2)c(Cl)c1`: the Potency result in experiment [1], in experiment [5], in experiment [6], in experiment [7] and in experiment [8] was “inactive” in each case. Further, the compound was called inactive in [2], in experiment [3] and in experiment [4].
In the case of `O=c1[nH]c(=O)n([C@H]2C[C@H](O)[C@@H](CO)O2)cc1/C=C/Br`, the Potency result in experiment [1], in [5], in experiment [6], in experiment [7] and in experiment [8] was “inactive” in each case. The call in [2], in experiment [3] and in experiment [4] was inactive.
Consider `CN(C)CCC(O)(c1ccccc1)c1ccccc1Cl` (stereo unspecified), for which the Potency result in experiment [1], in experiment [5], in experiment [6], in experiment [7], in [8] and in experiment [9] was “inactive” throughout. In addition, the call in [2], in experiment [3] and in experiment [4] was inactive.
Consider `O=C1[O][Bi][O]c2ccccc21`, for which the outcome in experiment [2] was inactive.
As to `CC(=O)[C@]1(O)Cc2c(O)c3c(c(O)c2[C@@H](O[C@H]2C[C@H](N)[C@H](O)[C@H](C)O2)C1)C(=O)c1ccccc1C3=O`, the Potency entry in experiment [1], in [5] and in experiment [7] was “inactive” in each case. The call in experiment [3] and in experiment [4] was inactive. Moreover, the Potency in experiment [6] is 14.1 µM [fluorescent] (active); in experiment [8], 23.9 µM [inconclusive] (active).
On to `C[C@]12O[C@H](C[C@]1(O)CO)n1c3ccccc3c3c4c(c5c6ccccc6n2c5c31)CNC4=O`, for which the Potency entry in [1], in experiment [5], in experiment [6] and in [7] was “inactive” in each case. The result in experiment [2], in experiment [3] and in [4] was inactive.
`COC(=O)C(CN)c1c[nH]c2ccc(OC)cc12` (stereo unspecified): the Potency entry in experiment [1], in [6] and in [7] was “inactive” in each case. The call in [2], in experiment [3] and in experiment [4] was inactive.
As to `CN1[C@@H](CC(=O)c2ccccc2)CCC[C@H]1C[C@H](O)c1ccccc1`, the Potency result in experiment [1], in experiment [5], in experiment [6] and in [7] was “inactive” each time. In addition, the call in experiment [2], in experiment [3] and in experiment [4] was inactive.
For `CN(C)CCc1c[nH]c2ccc(Cn3cncn3)cc12`, the Potency entry in experiment [1], in [5], in experiment [6] and in [7] was “inactive” each time. In addition, the result in experiment [2], in [3] and in [4] was inactive.
With `CCCCCCCCCCCCCCCC(=O)OC[C@H](COP(=O)([O-])OCC[N+](C)(C)C)OC(=O)CCCCCCCCCCCCCCC`, the Potency result in experiment [1], in experiment [5], in [6], in experiment [7] and in experiment [8] was “inactive” throughout. In addition, the compound was classed as inactive in experiment [2], in [3] and in experiment [4].
As to `CC(C)NCC1CCc2cc(CO)c([N+](=O)[O-])cc2N1` (stereo unspecified), the Potency result in experiment [1], in [5], in experiment [6], in experiment [7], in experiment [8] and in experiment [9] was “inactive” throughout. For the same compound, the compound was called inactive in experiment [2], in [3] and in experiment [4].
On to `CN[C@H]1CC[C@@H](c2ccc(Cl)c(Cl)c2)c2ccc(S(N)(=O)=O)cc21`, for which the Potency entry in experiment [1], in [5], in [6] and in experiment [7] was “inactive” in each case. The compound was called inactive in experiment [2], in [3] and in experiment [4].
As to `Nc1ccc(N)c([N+](=O)[O-])c1`, the Potency result in experiment [1], in [5], in experiment [6] and in experiment [7] was “inactive” in each case. Further, the compound was called inactive in experiment [2], in experiment [3] and in [4].
Take `CCN(CC)C(=O)[C@]1(c2ccccc2)C[C@@H]1CN`: the Potency result in [1], in experiment [6], in experiment [7], in experiment [8] and in experiment [9] was “inactive” each time. Further, the result in [2], in [3] and in experiment [4] was inactive.
Take `NS(=O)(=O)c1cc(Cl)c(Cl)c(S(N)(=O)=O)c1`: the Potency result in [1], in experiment [5], in experiment [6], in experiment [7], in [8] and in experiment [9] was “inactive” in each case. Also, the result in [2], in experiment [3] and in experiment [4] was inactive.
For `O=C1CC[C@@H](C(=O)N[C@H]2C[C@@H]2c2ccccc2)N1`, the Potency result in experiment [1], in experiment [5], in experiment [6], in experiment [7] and in experiment [8] was “inactive” each time. In addition, the result in experiment [2], in experiment [3] and in experiment [4] was inactive.
On to `CCOC(=O)Cc1ccc(-c2ccccc2)cc1`, for which the Potency entry in [1], in experiment [5], in [6] and in experiment [7] was “inactive” in each case. For the same compound, the compound was called inactive in [2], in experiment [3] and in experiment [4].
On to `O=C(Cn1cnnn1)N[C@@H]1C(=O)N2C(C(=O)O)=C(CSc3nncs3)CS[C@H]12`, for which the Potency result in experiment [1], in [5], in experiment [6] and in [7] was “inactive” in each case. Moreover, the outcome in [2], in experiment [3] and in experiment [4] was inactive.
In the case of `CN(C/C=C/c1ccccc1)Cc1cccc2ccccc12`, the Potency entry in experiment [1], in experiment [6], in experiment [8] and in experiment [9] was “inactive” in each case. Further, the call in experiment [2], in experiment [3] and in [4] was inactive.
As to `NCCCC[C@H](NC(=O)[C@@H]1CCCN1C(=O)[C@@H]1CSSC[C@H](N)C(=O)N[C@@H](Cc2ccc(O)cc2)C(=O)N[C@@H](Cc2ccccc2)C(=O)N[C@@H](CCC(N)=O)C(=O)N[C@@H](CC(N)=O)C(=O)N1)C(=O)NCC(N)=O`, the Potency entry in experiment [1], in experiment [5], in experiment [6], in experiment [7], in experiment [8] and in experiment [9] was “inactive” each time. Moreover, the result in experiment [2], in experiment [3] and in experiment [4] was inactive.
In the case of `CN1CCN(CCCN2c3ccccc3Sc3ccc(Cl)cc32)CC1`, the Potency entry in [1], in [5], in [6] and in experiment [7] was “inactive” in each case. The result in [2], in experiment [3] and in experiment [4] was inactive.
As to `CC[C@@H](C)CCCCC(=O)N[C@@H](CCNCS(=O)(=O)O)C(=O)N[C@H](C(=O)N[C@@H](CCNCS(=O)(=O)O)C(=O)N[C@H]1CCNC(=O)[C@H]([C@@H](C)O)NC(=O)[C@H](CCNCS(=O)(=O)O)NC(=O)[C@H](CCNCS(=O)(=O)O)NC(=O)[C@H](CC(C)C)NC(=O)[C@@H](CC(C)C)NC(=O)[C@H](CCNCS(=O)(=O)O)NC1=O)[C@@H](C)O` (X3-[Dab(CH2SO3H)]T[Dab(CH2SO3H)][Dab][Dab(CH2SO3H)][dL]L[Dab(CH2SO3H)][Dab(CH2SO3H)]T; lactam 4-C), the Potency result in [1], in experiment [5], in experiment [6], in experiment [8] and in [9] was “inactive” each time. Moreover, the call in experiment [2], in experiment [3] and in experiment [4] was inactive.
Turning to `C[C@H](O)CN(C)C`, the Potency result in experiment [1], in experiment [5], in experiment [6] and in experiment [7] was “inactive” in each case. Moreover, the result in experiment [2], in [3] and in experiment [4] was inactive.
For `CCN(CC)C(=O)c1cccnc1`, the Potency result in [1], in experiment [5], in [6], in experiment [7], in experiment [8] and in experiment [9] was “inactive” throughout. Besides, the compound was classed as inactive in experiment [2], in [3] and in [4].
As to `O=C(O)c1cc(=O)c2c3nc4ccccc4oc-3cc(=O)c2[nH]1`, the Potency result in experiment [1], in experiment [6] and in [8] was “inactive” each time. The compound was classed as inactive in [2], in experiment [3] and in experiment [4].
`CCC1OC(=O)C[C@@H](O)[C@H](C)[C@@H](O[C@@H]2O[C@H](C)C[C@H](N(C)C)[C@H]2O)[C@@H](CC=O)C[C@@H](C)C(=O)/C=C/[C@]2(C)OC2C1C` (stereo partly specified): the Potency result in [1], in experiment [5], in experiment [6] and in [7] was “inactive” in each case. In addition, the compound was classed as inactive in [2], in [3] and in experiment [4].
On to `COC(=O)[C@H]1[C@H]2C[C@H]3c4[nH]c5ccccc5c4CCN3C[C@H]2CC[C@@H]1O`, for which the Potency entry in experiment [1], in [6] and in [7] was “inactive” in each case. The call in experiment [2], in experiment [3] and in [4] was inactive.
As to `CN(Cc1ccccc1)Cc1ccccc1`, the Potency entry in experiment [1], in experiment [5], in [6] and in [7] was “inactive” each time. Further, the outcome in [2], in experiment [3] and in experiment [4] was inactive.
